Molecules are shown by their SMILES. Out of some 6,200 compounds screened, about 2,900 (47%) were called active. The set was probably picked from earlier hits. The list shows a part of the results. Values without a mark were called inactive. Rule as the data show it: active = inhibition above about 50%; inactive = the rest.

The assay in a line: Mycobacterium tuberculosis growth inhibition, primary screen (AID 1259343). As to conditions: inhibition: at 10 µM, hits give high values; outcome: 10 uM.
A word on the inhibition: it is the change of the read-out against control, counted positive when it falls. With `Cc1cc(=O)[nH]c(-n2nc(-c3cccs3)cc2NC(=O)C2CCCCC2)n1`, the inhibition was 100% (active).

With `CC(C)(C)c1nc(CNC(=O)Cc2ccc(Cl)cc2)no1`, the inhibition is 27.8%.

As to `CC(=O)c1nnc2c(-c3ccccc3)c(C)nn2c1C`, the inhibition was 89.5% (active).

In the case of `CN(Cc1nc(Cc2ccccc2Cl)no1)C1CCCCC1`, the inhibition is 65.6% (active).

Regarding `COc1cccc(-c2ccccc2NC(=O)C2CCN(CC3CC=CCC3)CC2)c1` (centres undefined), the inhibition is 84% (active).

As to `O=C(Cn1ncc(Cl)c(Cl)c1=O)c1cc(F)ccc1F`, the inhibition is -50.8%.

For the molecule `Cc1nc(C(C)C)sc1C(=O)Nc1nc2ccccc2[nH]1`, the inhibition is 100% (active).

On to `O=S(=O)(Nc1ccc2c(c1)CCC2)c1ccc(Br)cc1`, for which the inhibition was 32.5%.

As for `C=C(C)Cn1c(SCCCC)nc2c1c(=O)[nH]c(=O)n2C`, the inhibition was -35.9%.

For the molecule `O=C(CCC(=O)c1ccc(-c2ccccc2)cc1)NC1=NCCS1`, the inhibition is 33.8%.

In the case of `O=C(Nc1ccccn1)C1CCN(c2cccc(C(F)(F)F)n2)CC1`, the inhibition is 92.4% (active).

With `c1ccc2sc(CSc3nc4ccccc4s3)nc2c1`, the inhibition was 95.9% (active).

Consider `O=C(N/N=C1/CCSc2c(F)cccc21)c1ccccc1`, for which the inhibition is 38%.

For `O=C(NCc1ccccc1F)C(C1CCCC1)N1CCN(C(=O)c2ccc(C(F)(F)F)cc2)CC1` (centres undefined), the inhibition is -35.5%.

For the molecule `CCCc1cc(NCC2CCCO2)n2nc(C)c(-c3ccccc3)c2n1` (centres undefined), the inhibition was 39.6%.

Regarding `CNC(=O)c1ccc(OCc2cccc(F)c2)cc1`, the inhibition was 78.6% (active).

For `COc1ccccc1-n1cc(-c2ccnc(N(C)Cc3cccc(C)n3)n2)cn1`, the inhibition is 29.4%.

Turning to `O=C(CCc1ccccc1)C1CCCN(Cc2nc(CC3CC3)no2)C1` (centres undefined), the inhibition entry is “inactive”.

Regarding `CCOC(=O)c1nn(-c2ccc(C)cc2)c(=O)c2c(N)scc12`, the inhibition is 60.8% (active).

As for `CN1C(=CC=NNc2nc3ccccc3s2)C(C)(C)c2ccccc21`, the inhibition was 97% (active).

As for `CC(=O)c1cc(CN2CCOC(CCCc3ccccc3)C2)cs1` (centres undefined), the inhibition is 28.9%.

Consider `N=C1c2ccccc2CN1c1ccc(OC(F)(F)C(F)F)cc1`, for which the inhibition is 64.2% (active).

Consider `O=C(C=Cc1ccc(OC(F)F)cc1)c1ccc(O)cc1`, for which the inhibition was 81.8% (active).

In the case of `Cc1cc(Oc2ccc(C(C)C)cc2)nc(SCc2ccc(F)c(F)c2)n1`, the inhibition was -1.84%.

As for `O=C(CSc1ncnc2c1cnn2-c1ccc(F)cc1)Nc1ccon1`, the inhibition was 68.2% (active).

Take `O=C(O)CCc1nc2ccccc2oc1=O`: the inhibition was 67.4% (active).

As for `COC(=O)c1ccc(OC)c(CN2N=NC3C(=O)N(c4ccc(OC)c(Cl)c4)C(=O)C32)c1` (centres undefined), the inhibition was 55.6% (active).

As to `CCc1cc(=O)[nH]c(-n2nc(C)cc2NC(=O)C2CC(=O)N(c3ccc(C)c(C)c3)C2)n1` (centres undefined), the inhibition is 101% (active).

As to `Nc1ccc(Cl)c(-c2nc3cc(Cl)ccc3o2)c1`, the inhibition is 30%.

On to `Cc1nn(CC(O)Cn2c(C)c(C)c3cccc(Cl)c32)c(C)c1Br` (centres undefined), for which the inhibition was 25.1%.

Consider `Cc1c(-c2ccccc2)[nH]c2c(CNc3nccc(N)n3)cc(Cl)cc12`, for which the inhibition was 25.5%.

`Cc1cccc(C)c1-c1ccc(-c2nn[nH]n2)cc1`: the inhibition was 70.6% (active).

As for `CCCNC(=O)CSc1nc2ccccc2o1`, the inhibition was -21.7%.

As for `O=C(CN1CCCC1c1ccsc1)Nc1ccccc1Br` (centres undefined), the inhibition was 41.9%.

With `O=C(CCC1CCCC1)N1CCc2ccc(O)cc2CC1`, the inhibition is 92.6% (active).

As to `Cc1cc(C2=NNC(=NC3CC3)SC2)c(C)n1-c1ccccc1F`, the inhibition is 95.9% (active).

For the molecule `Cn1nc(C(=O)NCC23CC4CC(CC(C4)C2)C3)ccc1=O`, the inhibition is 77.1% (active).

As to `Cc1ccc(C(=O)OC(C)CN2CCN(C)CC2)cc1` (centres undefined), the inhibition was -10.1%.

As to `CCOC(=O)CSc1ncnc2c1nnn2Cc1ccc(Cl)cc1`, the inhibition is -17.6%.

For `CC(NS(=O)(=O)c1ccc(Cl)c(C(F)(F)F)c1)C1CC2CCC1C2` (centres undefined), the inhibition result is “inactive”.

Regarding `Cc1ccc(S(=O)(=O)NC(=O)c2cccc(F)c2)cc1C`, the inhibition is 79% (active).

On to `CCCCCCCSc1nnc2[nH]c(=O)cc(N)n12`, for which the inhibition result was “inactive”.

`Oc1cccc(/C=N\Nc2cc(N3CCCC3)nc(N3CCCC3)n2)c1`: the inhibition is 14%.

Take `C=CCn1c(SCC(=O)NC(=O)NC)nnc1-c1ccncc1`: the inhibition is -1.24%.

On to `C=CCC(=O)N1CCC(C(=O)Nc2ccc(-c3cccc(C)c3)cc2)CC1`, for which the inhibition is 91.9% (active).

Turning to `COCc1ccc(CN2CCC(C(=O)Nc3cccc(-c4cccc(Cl)c4)c3)CC2)o1`, the inhibition was 62.3% (active).

Turning to `CC(=O)c1ccc(OCCOc2ccc(C#N)cc2)cc1`, the inhibition is 101% (active).

For `Cc1cccc(NC(=O)C2CCN(c3c(F)cc(C#N)cc3F)CC2)n1`, the inhibition is 72.7% (active).

Turning to `Clc1ccccc1C1CCN(Cc2nc(-c3cccs3)no2)C1` (centres undefined), the inhibition was 96.1% (active).

`Cc1noc(-c2ccc(C(=O)NCCC(C)C)cc2)n1`: the inhibition was -1.14%.

For the molecule `Cc1cc(C)c(-c2nc3cc(NC(=O)c4cccs4)ccc3o2)c(C)c1`, the inhibition was 42.8%.

`OCC#CCSc1ncnn1-c1ccccc1`: the inhibition was -60.2%.

As to `CCCc1cc(=O)[nH]c(-n2nc(C)cc2NC(=O)c2ccc(OCC)cc2)n1`, the inhibition was 100% (active).

Regarding `O=C(COc1ccc2ccccc2c1)N1CCC(Nc2ccccc2)CC1`, the inhibition is 3.84%.

`COc1cc(C)ccc1S(=O)(=O)NC(=O)C1(C)CCN1C(=O)Cc1ccc(Cl)cc1Cl` (centres undefined): the inhibition is 47.9%.

For the molecule `CC(NCc1ccco1)c1nnc(-c2ccc(F)cc2)o1` (centres undefined), the inhibition was 25.6%.

Regarding `FC(F)(F)c1ccc(Oc2ccc3c(C4CC4)noc3n2)cn1`, the inhibition is 92.3% (active).

Turning to `COc1ccc(OCc2cc(C(=O)NCc3cccc(F)c3)no2)c(Cl)c1`, the inhibition is 34.7%.

With `CCn1c(=S)[nH]c2sc3c(c2c1=O)CCC(C)C3` (centres undefined), the inhibition was 21.2%.

For `CCCC(=O)N1CCCC1C(=O)Nc1ccc(-c2ccccc2)nn1` (centres undefined), the inhibition is -13%.

With `CN(Cc1cccs1)C(=O)c1cc2c(cc1O)CCCC2`, the inhibition was 67.8% (active).

As for `COc1ccc(OCCCOc2cccc(Cl)c2Cl)cc1`, the inhibition was 18.8%.

For `Nc1nnc(SCC2CC2)s1`, the inhibition is 86.5% (active).

Take `CCCC(=O)OCC(=O)Nc1ccc2ccccc2c1`: the inhibition is 33.2%.

Source of the values: PubChem BioAssay AID1259343 (VanderVen Lab, College of Veterinary Medicine, Cornell …, 2017).
